The AC50 is the concentration at which the activity in the assay is half-maximal.

The record followed here is PubChem BioAssay (EPA / NIEHS).

Each structure is given as a SMILES string. Records with an inconclusive call do not appear. Active and inactive are the calls of the source. Rule for the calls: active = hit-call score of the fitted dose curve at least 0.9, where 1 is the maximum; inconclusive = response in the unintended direction; inactive = score below 0.9.

Sequence of human Neonicotinoid receptor (NNR), CHRNA2 (gene 1135) (Q15822 whole entry, looked up): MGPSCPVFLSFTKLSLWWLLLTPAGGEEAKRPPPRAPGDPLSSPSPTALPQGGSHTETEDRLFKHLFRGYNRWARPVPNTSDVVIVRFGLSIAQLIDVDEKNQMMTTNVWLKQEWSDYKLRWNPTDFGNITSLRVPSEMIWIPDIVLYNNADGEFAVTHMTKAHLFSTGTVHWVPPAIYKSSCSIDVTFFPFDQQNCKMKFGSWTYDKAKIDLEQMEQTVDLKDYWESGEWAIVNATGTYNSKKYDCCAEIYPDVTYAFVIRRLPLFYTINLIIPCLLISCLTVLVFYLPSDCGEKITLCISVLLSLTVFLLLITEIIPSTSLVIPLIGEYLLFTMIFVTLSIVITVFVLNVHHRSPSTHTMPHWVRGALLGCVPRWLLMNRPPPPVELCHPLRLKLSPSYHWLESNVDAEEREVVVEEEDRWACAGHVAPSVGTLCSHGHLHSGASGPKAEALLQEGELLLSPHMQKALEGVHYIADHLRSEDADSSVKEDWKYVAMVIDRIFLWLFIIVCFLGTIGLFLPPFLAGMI
Sequence of rat Corticotropin Releasing Factor Receptor (CRF), Crhr1 (gene 58959) (P35353 whole entry, looked up): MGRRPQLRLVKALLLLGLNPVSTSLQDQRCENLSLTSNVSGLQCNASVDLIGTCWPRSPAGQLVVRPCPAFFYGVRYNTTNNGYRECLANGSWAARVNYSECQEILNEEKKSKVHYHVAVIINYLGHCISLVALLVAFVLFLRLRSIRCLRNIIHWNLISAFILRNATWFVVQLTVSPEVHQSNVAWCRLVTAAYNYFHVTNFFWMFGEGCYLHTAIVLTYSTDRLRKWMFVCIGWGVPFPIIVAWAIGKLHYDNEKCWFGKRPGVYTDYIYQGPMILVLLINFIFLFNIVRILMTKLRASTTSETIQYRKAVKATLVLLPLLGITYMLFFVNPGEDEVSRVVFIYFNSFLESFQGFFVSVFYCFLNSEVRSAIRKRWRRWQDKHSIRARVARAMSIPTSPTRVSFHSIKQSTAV
Sequence of rat Monoamine Oxidase, MAO-B, Peripheral (MAOBP), Maob (gene 25750) (P19643 whole entry, looked up): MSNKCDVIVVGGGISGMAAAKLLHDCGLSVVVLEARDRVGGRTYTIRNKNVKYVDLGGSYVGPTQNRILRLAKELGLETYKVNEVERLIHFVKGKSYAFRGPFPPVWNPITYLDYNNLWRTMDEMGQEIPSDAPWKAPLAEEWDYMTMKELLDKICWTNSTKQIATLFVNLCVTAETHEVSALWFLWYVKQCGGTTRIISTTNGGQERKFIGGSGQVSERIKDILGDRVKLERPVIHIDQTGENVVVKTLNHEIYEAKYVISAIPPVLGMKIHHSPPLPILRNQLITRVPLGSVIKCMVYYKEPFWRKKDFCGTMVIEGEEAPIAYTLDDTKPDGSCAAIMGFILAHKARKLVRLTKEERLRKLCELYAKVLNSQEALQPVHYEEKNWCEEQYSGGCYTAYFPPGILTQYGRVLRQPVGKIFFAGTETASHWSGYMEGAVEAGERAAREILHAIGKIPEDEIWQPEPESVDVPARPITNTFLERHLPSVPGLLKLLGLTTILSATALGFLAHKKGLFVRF

One experiment concerns the target rat Monoamine Oxidase, MAO-B, Peripheral (MAOBP), Maob (gene 25750) (UniProt P19643). The experiment in a line: NVS_ENZ_rMAOBP: NovaScreen (NVS) Enzymatic Assay for rat Monoamine Oxidase, MAO-B, Peripheral (MAOBP) (AID 2283242).
With `NC(=Nc1ccccc1)Nc1ccccc1`, the result was inactive. Still for that read-out and setting: to `OCC(CO)(CBr)CBr` belongs “inactive”. As to `CCOC(=O)[C@H](C)Oc1ccc(Oc2nc3ccc(Cl)cc3o2)cc1`, the AC50 is 15.9 µM (active). The same measure, in the same setting: to `Cc1[nH]cnc1C[C@H]1CCc2c(C)c3ccccc3n2C1=O` belongs 22.2 µM (active).

Another experiment relates to rat Monoamine Oxidase, MAO-A, Central (MAOAC), gene 29253. Put plainly: NVS_ENZ_rMAOAC: NovaScreen (NVS) Enzymatic Assay for rat Monoamine Oxidase, MAO-A, Central (MAOAC) (AID 2283243).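 Note: potency refers to inhibition seen as signal drop below DMSO baseline.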 In a few lines: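 Steps: rat brain protein extract dosed with test chemical (25 uM, duplicate, primary); incubated 1.5 h; radiolabelled product separated from substrate and counted. Signal loss versus DMSO scored as inhibition.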
Consider `O=C1c2ccccc2C(=O)c2c(Cl)cccc21`, for which the AC50 is 3.72 µM (active). Still for that read-out and setting: to `Oc1cccc2ccccc12` belongs 15.4 µM (active). Same read-out and setting: to `COc1ccc2nc(N)sc2c1` belongs 9.33 µM (active). For `Cc1ccc2sc3cccc(C)c3c2c1`, the compound was classed as inactive. In the case of `Nc1cccc(N)c1`, the AC50 is 4.33 µM (active). Still for that read-out and setting: to `CC=Cc1ccc(OCC)c(O)c1` belongs 20.3 µM (active); to `O=c1c(O)c(-c2ccc(O)c(O)c2)oc2cc(O)cc(O)c12`, 9.38 µM (active).

On to `Cc1cc(C)c(C=O)c(C)c1`, for which the AC50 is 19.9 µM (active).

On to `O=[N+]([O-])c1ccc(O)cc1C(F)(F)F`, for which the AC50 is 21.1 µM (active). With `CN1CN(C)CN(C)C1`, the compound was called inactive. On to `CCOC(=O)CC(CC(=O)OCC)(OC(C)=O)C(=O)OCC`, for which the AC50 is 25 µM (active).

Take `CCOC(=O)[C@H](C)Oc1ccc(Oc2nc3ccc(Cl)cc3o2)cc1`: the AC50 was 17.4 µM (active). On the same count and under the same terms, to `Oc1ccc(Nc2ccccc2)cc1` belongs 17.7 µM (active); to `O=C1OC2(c3ccccc31)c1cc(I)c(O)c(I)c1Oc1c2cc(I)c(O)c1I`, 0.828 µM (active). Take `CCCCCCCCCCCCCCCC[N+](C)(C)Cc1ccccc1`: the outcome was inactive. As for `CCCCCCCCCCCCCCCCO`, the compound was called inactive. On to `Cc1c(Cl)c(=O)oc2cc(O)ccc12`, for which the AC50 is 12.2 µM (active). The same measure, in the same setting: to `CC(=O)Nc1ccc(N=Nc2cc(C)ccc2O)cc1` belongs 0.0709 µM (active); to `CC(=O)CCc1ccc(O)cc1`, 17.5 µM (active). As to `CCOc1ccc(NC(N)=O)cc1`, the AC50 is 16.6 µM (active). For the compound `CCNc1nc(N)nc(Cl)n1`, the AC50 was 37.6 µM (active).

In the next experiment the target is rat Corticotropin Releasing Factor Receptor (CRF), Crhr1 (gene 58959) (UniProt P35353). Put plainly: NVS_GPCR_rCRF: NovaScreen (NVS) G Protein-Coupled Receptor Assay for rat Corticotropin Releasing Factor Receptor (CRF) (AID 2283300). In a few lines:
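Rat cortical membranes used as receptor source in a radioligand competitive displacement binding assay; scintillation read 2 h after dosing. Primary screen run in duplicate at 25 uM; loss of signal versus DMSO baseline indicates binding.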
Regarding `OCCC(F)(F)C(F)(F)C(F)(F)C(F)(F)C(F)(F)C(F)(F)C(F)(F)C(F)(F)F`, the compound was classed as inactive. In the case of `COCCOCCOCCOC`, the call was inactive. The same measure, in the same setting: to `C1CCC(SSC2CCCCC2)CC1` belongs “inactive”. The same measure, in the same setting: to `C[C@]12CC[C@@H]3c4ccc(O)cc4CC[C@H]3[C@@H]1CCC2=O` belongs “inactive”; to `OCCO`, “inactive”; to `CCNc1nc(N)nc(Cl)n1`, “inactive”.

Another experiment addresses human Neonicotinoid receptor (NNR), CHRNA2 (gene 1135) (UniProt Q15822). The experiment in a line: NVS_LGIC_hNNR_NBungSens: NovaScreen (NVS) Ligand-Gated Ion Channel Assay for human Neonicotinoid receptor (NNR) (AID 2283313). In a few lines:
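Radioligand displacement on human neuroblastoma membranes, 2 h, filter-based scintillation counting. Primary screen in duplicate at 25 uM; chemicals passing threshold (e.g. 30% inhibition) run singleton concentration-response to 50 uM; loss of binding fitted versus DMSO.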
Regarding `Cc1[nH]cnc1C[C@H]1CCc2c(C)c3ccccc3n2C1=O`, the call was inactive. Turning to `CCCOC(=O)NCCCN(C)C`, the AC50 was 7.3 µM (active).

`Cc1cc(SC2=C(O)C[C@@](CCc3ccc(N)cc3)(C(C)C)OC2=O)c(C(C)(C)C)cc1CO`: the AC50 was 13.1 µM (active).
